High-throughput results from PubChem.
PHOSPHO1 inh: PHOSPHO1 (human) inhibition; recombinant PHOSPHO1, absorbance phosphatase assay; inhibition, % at 13.3 µM; 290,000 tested, 1.1% active; in the data active means inhibition above about 60%
ALR inh: inhibitors of human sulfhydryl oxidase ALR; P55789; purified ALR, DTT oxidation, H2O2 HRP-luminol luminescence; inhibition, % (no concentration beside the values); 290,000 tested, 3.8% active; AID 485317;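 active means mean replicate inhibition above about 79%, with every replicate also reaching it, limit read from the data; inconclusive means only one of the two criteria met; inactive means mean below limit and not every replicate reaching it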
aDG glyco up: alpha-DG glycosylation activation | Pro5-aDG cells, alpha-DG glycosylation AlphaScreen (IIH6); 0% Pro5, 100% B10-LARGE cell signal | activation, % at 10 µM | 360,000 tested, 0.22% active | AID 624168;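 active means activation of at least 8% versus controls, or a plate z-score of at least 8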;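 further: Pro5 are CHO cells carrying HIG-tagged alpha-DG that lacks glycosylation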
A3A deaminase: inhibitors of human APOBEC3A DNA deaminase; inhibition, % at 20 µM; AID 493011; P31941; 330,000 tested, 0.41% active; recombinant A3A, FAM/TAMRA ssDNA deamination fluorescence;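 active means at least 40% inhibition at 20 µM here, with at most 30% in a related deaminase screen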;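 further: plate controls were A3A with DMSO for no effect and wells lacking A3A enzyme for full effect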
Target sequence (P31941 whole entry, looked up): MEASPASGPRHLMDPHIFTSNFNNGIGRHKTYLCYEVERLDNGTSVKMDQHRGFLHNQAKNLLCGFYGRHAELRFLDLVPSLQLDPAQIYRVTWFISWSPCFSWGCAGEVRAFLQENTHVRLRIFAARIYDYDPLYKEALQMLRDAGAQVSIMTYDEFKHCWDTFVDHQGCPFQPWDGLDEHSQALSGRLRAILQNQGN
rCAG binder: binds r(CAG) RNA repeats | r(CAG) RNA repeat, TO-PRO-1 dye displacement fluorescence | inhibition, % at 3 µM | 370,000 tested, 1.3% active | AID 651821;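 active means inhibition above the plate cutoff, the mean of all test compounds on that plate plus 3 SD, cut at about 35% in these data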;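 further: 0% = DMSO alone and 100% = 100 µM mitoxantrone as full dye displacement; higher means more dye released from RNA so lower well fluorescence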
A3G deaminase: blocks human APOBEC3G single-stranded DNA deamination; recombinant A3G, ssDNA deamination FAM/TAMRA fluorescence; inhibition, % at 20 µM; 330,000 tested, 0.28% active;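 active means inhibition of at least 40% at 20 µM, with no more than 30% in the related APOBEC3A deaminase screen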;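 further: plate controls were DMSO wells with A3G for no effect and wells lacking A3G enzyme for full effect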
Target sequence (Q9HC16 whole entry, looked up): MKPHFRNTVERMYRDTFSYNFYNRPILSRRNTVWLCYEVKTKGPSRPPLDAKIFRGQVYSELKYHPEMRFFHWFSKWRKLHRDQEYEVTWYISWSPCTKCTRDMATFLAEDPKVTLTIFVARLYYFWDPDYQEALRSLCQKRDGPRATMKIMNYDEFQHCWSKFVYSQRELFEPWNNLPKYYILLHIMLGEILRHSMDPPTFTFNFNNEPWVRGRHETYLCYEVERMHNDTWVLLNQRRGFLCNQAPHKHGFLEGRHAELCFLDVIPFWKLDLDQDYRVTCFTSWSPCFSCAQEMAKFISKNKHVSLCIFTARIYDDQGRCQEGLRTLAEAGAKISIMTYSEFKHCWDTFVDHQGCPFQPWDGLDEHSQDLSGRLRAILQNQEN
A3A conf: APOBEC3A (human) deaminase inhibition, confirmed | shares compounds with A3A deaminase | recombinant A3A, ssDNA deaminase UDG fluorescence assay | inhibition, % at 20 µM | 1,400 tested, 63% active;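 active means inhibition reaching a set limit, 80% of the first screen's cutoff, at 20 µM in any replicate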;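 further: plate controls were DMSO wells with A3A for no effect and wells lacking A3A enzyme for full effect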
UDG A3A counter: inhibits UDG, flagging false APOBEC3A inhibitors | shares compounds with A3A deaminase | UDG counterscreen, FAM/TAMRA uracil oligo fluorescence | inhibition, % at 20 µM | 1,000 tested, under 10 active | AID 504714; call rule not given here
* marks the source's active call; other numbers are inactive results; ? = inconclusive; · = no result shown; ! = not confirmed by another sample. In the library only some 5.4% were active in any assay of this set; here they are far more common.

SMILES	PHOSPHO1 inh	ALR inh	aDG glyco up	A3A deaminase	rCAG binder	A3G deaminase	A3A conf	UDG A3A counter
N/C(=N/OC(=O)c1cccc([N+](=O)[O-])c1)c1cccc([N+](=O)[O-])c1	-3	-3	0	47*	0	-4	7	5
O=c1[nH]c(N/N=C/c2cc3c(cc2[N+](=O)[O-])OCO3)nc2ccccc12	-98	·	0	44*	1	16	71*	-4
O=C(CN(c1ccccn1)S(=O)(=O)c1ccccc1)N/N=C/c1cccc([N+](=O)[O-])c1	-2	-7	0	44*	-4	4	15	·
O=C1NC[C@@H](CCCCN2CCN(CCC3CCCCC3)C(=O)C2=O)N(Cc2ccccc2)C1=O	·	·	0	·	1	·	·	·
CCCN(CC(=O)Nc1cc(Cl)ccc1Cl)C(=O)/C=C/c1ccco1	-6	-1	0	77*	3	-3	1	-2
CC(C)COC(=O)N1CCCC1C(=O)Nc1nccs1 (configuration not stated)	-48	-2	0	54*	0	22	27	·
CCOc1cccc(=O)c2c(C)n(CC(=O)c3ccccc3)c(C)c12	39	-23	0	3	14	-1	·	·
O=C(O)c1ccc(Nc2ccc([N+](=O)[O-])c3nonc23)cc1	39	4	0	-2	-2	2	·	·
CCCC[n+]1ccn(-c2nc3c([N+](=O)[O-])cccc3n2C)c1	5	-4	0	68*	-6	17	78*	·
Cn1c(=O)n(C)c2cc(S(=O)(=O)NCC(=O)O)ccc21	11	-2	0	-3	-1	-5	·	·
C[N+]1(C)CCC(=C2c3ccccc3CC(=O)c3sccc32)CC1	-109	2	3	52*	-1	28	53*	·
O=C(Cn1sc2ccccc2c1=O)Nc1ccc(Cl)cc1	·	·	0	·	5	·	·	·
CCN1CCCCC(NC(=O)Cc2ccccc2)C1=O (configuration not stated)	·	·	·	·	-1	·	·	·
C[C@@H]1CN([C@@H](C)CO)C(=O)CCCn2cc(nn2)CO[C@H]1CN(C)S(C)(=O)=O	·	·	·	·	0	·	·	·
CC(C)(C)c1ccc(S(=O)(=O)N2CCCC2C(=O)N2CCN(c3ccccc3)CC2)cc1 (configuration not stated)	·	·	·	·	8	·	·	·
Cn1c(N)c(C(=O)COC(=O)COc2ccc(C#N)cc2)c(=O)n(C)c1=O	37	-4	0	92*	0	-8	3	5
O=c1[nH]c(=O)n(CCc2ccc(F)cc2)c(O)c1C=NCc1ccc2c(c1)OCO2	7	-14	0	68*	-1	20	2	·
CCc1ccc(-c2nc(CN3CCCC(C(=O)O)C3)c(C)o2)cc1 (configuration not stated)	4	-2	0	0	2	-14	·	·
C=CCn1c(SCc2ccccc2F)nc2cc(C(=O)O)ccc2c1=O	4	98*	0	1	22	2	·	·
Nc1nc(SCC(=O)c2ccc(F)cc2)n[nH]1	40	5	0	1	1	2	·	·
COC(=O)[C@]12C[C@H](CC(=O)NCCCCc3ccccc3)C(=O)N(Cc3ccc(Cl)cc3Cl)C1=C[C@H](C(C)C)O[C@@H]2C1CC1	·	·	·	·	9	·	·	·
O=C(NCCOc1ccccc1)c1ncn[nH]1	12	-1	0	76*	3	21	52*	-3
C[n+]1ccccc1/C=N/O	6	8	0	65*!	1	3	80*	-1
COc1cccc(S(=O)(=O)N(C)C[C@@H]2OCc3cnnn3CCCC(=O)N([C@H](C)CO)C[C@@H]2C)c1	·	·	0	·	-1	·	·	·
C[N+](C)(C)CCCCCC(=O)/C=N/O	-5	-14	0	53*	-5	11	66*	3
SMILES	PHOSPHO1 inh	ALR inh	aDG glyco up	A3A deaminase	rCAG binder	A3G deaminase	A3A conf	UDG A3A counter
Cn1cc(C(=O)Nc2ccc(F)c(Cl)c2)cn1	0	-18	0	-2	1	-4	·	·
O=C1ON=C(c2ccc(Cl)c([N+](=O)[O-])c2)/C1=C/c1cccc([N+](=O)[O-])c1O	·	-1	0	82*	2	23	88*	-3
COc1ccc2sc(C)[n+](C)c2c1	-19	72	0	25	-5	15	·	·
CC(C)=CCCC1=CCC2C(=O)NNC(=O)C2C1 (configuration not stated)	-7	-3	0	58*	0	-7	-1	2
COc1ccc2c(/C=C/c3cc[n+](C)cc3)c[nH]c2c1	22	-6	0	45*	-53	12	61*	3
COc1ccc(N(CC(=O)N2CCc3ccccc3C2)S(C)(=O)=O)cc1Cl	-1	-5	0	47*	-3	6	12	·
CC12CCC(=O)N1C(C(=O)Nc1ccccc1N1CCCC1)CS2 (configuration not stated)	·	·	0	·	-3	·	·	·
CC1(C)CC(N2CCOCC2)=CC(=[N+]2CCOCC2)C1	-41	-1	0	66*	-1	25	69*	1
CCC(C)C(NC(N)=O)C(=O)Nc1ccc(C)c(Cl)c1 (configuration not stated)	-4	-1	0	56*	-3	6	2	·
O=C(O)c1ccc(-c2nn3c(=O)cc(N4CCNCC4)nc3s2)cc1	·	·	0	·	3	·	·	·
COC(=O)c1[nH]c2ccccc2c1Sc1ccccc1	22	-5	0	2	4	0	·	·
COc1ccc(OC)c(Nc2nc(-c3sc(NC(=O)C(C)(C)C)nc3C)cs2)c1	57	-19	1	6	19	-9	·	·
COC(=O)[C@]12C[C@H](CC(=O)N3CCC(c4ccccc4)CC3)C(=O)N(Cc3ccccc3)C1=C[C@H](C1CCCC1)O[C@@H]2C	·	·	·	·	9	·	·	·
COC(=O)Cc1ccc(NC(=S)NCCCN2CCOCC2)cc1	39	-19	0	-3	-4	0	·	·
CCOC(=O)[C@H](Cc1ccccc1)NC(=O)[C@H]1C[C@@]2(N3CCCCC3)c3ccccc3N(C(=O)OC(C)(C)C)[C@H]2N1C(=O)OC(C)(C)C	·	·	·	·	6	·	·	·
CCOC(=O)C1CCCN(C(=O)C2CCN(S(=O)(=O)c3cccs3)CC2)C1 (configuration not stated)	-3	6	0	-4	1	-7	·	·
COc1ccc(/C=c2\s/c(=C\C(=O)C(C)(C)C)[nH]c2=O)cc1O	28	89*	0	-1	11	-5	·	·
